# From PubChem BioAssay AID1259343 (VanderVen Lab, College of Veterinary Medicine, Cornell …, 2017)
# The whole screen tested about 6,200 compounds, of which about 2,900 (47%) were called active. So high a share suggests a set chosen from earlier hits. The list shows a part of the results. Unmarked numbers belong to inactive results. No stated cut-off is given here; in the data, active means inhibition above about 50%; inactive means the rest.
# Assay: Mycobacterium tuberculosis growth inhibition, primary screen (AID 1259343)
# Details: inhibition: at 10 µM, hits give high values; outcome: 10 uM
row,Structure (SMILES),inhibition
1,Fc1ccccc1N1CCN(Cc2nc(Cc3ccccc3Cl)no2)CC1,inactive
2,COc1ccc(OCc2nc(C#N)c(N3CCCC3)o2)cc1,-23.3%
3,CCOC(=O)c1c(C)nn(-c2ccc(C(=O)NC3CCC(C)CC3)cc2)c1C (stereo unspecified),38.6%
4,CCCc1cc(=O)[nH]c(SCCOc2ccc(Br)cc2)n1,18.1%
5,CC1CCC2(CC1)Oc1ccccc1C1CC(c3ccccc3)=NN12 (stereo unspecified),55.7% (active)
6,COC(=O)c1ccc(Cn2ncc(Cl)c(Cl)c2=O)o1,75.5% (active)
7,O=S(=O)(NN=C1c2ccccc2-c2ccccc21)c1ccccc1,-15.8%
8,O=C(Nc1ccc(-n2cccn2)cc1)C1CCCCN1Cc1cc2ccccc2[nH]1 (stereo unspecified),80.4% (active)
9,O=[N+]([O-])c1cc(S(=O)(=O)Nc2cc(Cl)ccc2F)ccc1F,47.3%
10,Cc1nc(-n2nc(-c3ccco3)cc2NC(=O)c2c(F)cccc2F)[nH]c(=O)c1C,99.8% (active)
11,Nc1ccc(Oc2ccc(Br)cc2)cc1,39.8%
12,Clc1cccc(Cl)c1CSc1nnc(-c2ccc3c(c2)OCO3)o1,63.3% (active)
13,CCc1ccc(NC(=O)c2ccc(CN3CCCC3=O)cc2)cc1,73.2% (active)
14,CC(=NNc1ccnc2cc(Cl)ccc12)c1ccc(C)o1,2.38%
15,O=C(NCc1ccc(Cl)cc1)c1c(O)nc2sccn2c1=O,81.1% (active)
16,O=C(NCC1CCCC1)c1csc(Br)c1,95.4% (active)
17,S=c1[nH]nc(-c2ccc(Br)cc2)o1,80.5% (active)
18,COCCNc1cc(C)nc2c(-c3ccc(Cl)cc3)cnn12,98.7% (active)
19,Cn1c(=NN=C2CC3CC=CC23)sc2ccccc21 (stereo unspecified),102% (active)
20,CCCCc1noc(CNc2cc(C(=O)NCC(F)(F)F)ccc2C)n1,46.7%
21,O=C(c1cc(COc2cccc(C(F)(F)F)c2)on1)N1CCCN(c2ncccn2)CC1,inactive
22,Cc1ccccc1OCC(=O)Nc1ccc(-n2ccnc2)cc1C(F)(F)F,8.11%
23,c1ccc(N2CCC(=NC3=NCCCCC3)N2)cc1,4.7%
24,O=[N+]([O-])c1ccc(NN=C2CC3CC=CC23)c([N+](=O)[O-])c1 (stereo unspecified),92% (active)
25,CC(C)(Oc1ccc(Cl)cc1)C(=O)NCc1ccoc1,24.1%
26,COc1cccc(-n2nnc3c(SCc4cccnc4)ncnc32)c1,74.8% (active)

row,Structure (SMILES),inhibition
1,Clc1ccc(CNc2c3c(nc4nncn24)CCC3)cc1,54.3% (active)
2,COCC(=O)N1CCC(C(=O)Nc2cccc(-c3cccc(Cl)c3)c2)CC1,inactive
3,Cc1cccc(-c2ccc(NC(=O)C3CCN(C(=O)CCc4ccncc4)CC3)cc2)c1,85% (active)
4,C=CCOc1ccc(C2c3c(oc4ccc(C)cc4c3=O)C(=O)N2c2nccs2)cc1 (stereo unspecified),-15.9%
5,COC(=O)C1=C(NC(=O)c2cccs2)CCS1,-17.8%
6,c1ccc(CSc2nn3cc(-c4ccccc4)nc3s2)cc1,16.3%
7,Cn1c(=NN=CC(Br)=Cc2ccccc2)sc2ccccc21,88.2% (active)
8,CCc1cc(=O)[nH]c(-n2nc(C)cc2NC(=O)c2ccc([N+](=O)[O-])cc2)n1,101% (active)
9,Cc1ccc(-c2nnn(CC(=O)N3CCCCCC3)n2)cc1,15.3%
10,Oc1ccc(Oc2ncc(Cl)cc2Cl)cc1,38.9%
11,O=C(c1cnn2cccnc12)N1CCOc2ccc(C(O)C(c3ccccc3)c3ccccc3)cc2C1 (stereo unspecified),-21.2%
12,COc1ccc(Cl)cc1C(=O)Nc1cc(-c2cccs2)nn1-c1nc(C)cc(=O)[nH]1,96.4% (active)
13,O=c1oc2ccccc2c(O)c1C(c1cncs1)c1c(O)c2ccccc2oc1=O,-17.6%
14,CC(C)c1cc(C(=O)N2CCOC(CCc3ccccc3)C2)no1 (stereo unspecified),56.6% (active)
15,CC12CCC(O)CC1=CCC1C2CCC2(C)C(O)C(=Cc3ccc([N+](=O)[O-])cc3)CC12 (stereo unspecified),-53.2%
16,COCCNC(=O)N(C)CC1CCC(C)CC1 (stereo unspecified),8.33%
17,COc1ccc(C(C)O)cc1CSc1nc2ccccc2s1 (stereo unspecified),40.5%
18,O=C1CC(NC(=O)C(F)(F)F)=NN1c1ccccc1,70.9% (active)
19,CCC(=O)c1ccc(-c2ccc(Br)cc2F)cc1,29%
20,Cc1c(Br)c(C(F)(F)F)nn1CC(=O)Nc1ccc(Oc2cc([N+](=O)[O-])cc([N+](=O)[O-])c2)cc1,61.4% (active)
21,Cc1sc(NN=Cc2cccc(O)c2)nc1-c1ccccc1,94.2% (active)
22,CCCCn1c(O)c(C=Nc2ccccc2C(=O)O)c(C)c(C#N)c1=O,-10.6%
23,COc1ccc(N=c2scc(-c3cc4ccccc4o3)n2CC2CCCO2)cc1 (stereo unspecified),77% (active)
24,CCc1ccc(Nc2ccc([N+](=O)[O-])c3nonc23)cc1,85.6% (active)
25,CCOc1ccccc1NC(=O)N1CCN(CCCOC(c2ccc(Cl)cc2)c2ccc(Cl)cc2)CC1,16.6%
